A selection: hits, their analogues and other compounds. The true share with any hit is near 21%.
Sm TGR inh – blocks Schistosoma mansoni thioredoxin glutathione reductase; actives 3% (n = 360,000); purified TGR, DTNB reduction, TNB absorbance 405 nm; AID 485364; Potency, µM (doses to about 114 µM), without a hit: at the top dose activity change, negative = inhibition, actives largely listed as inhibitors; Q962Y6; also: potency is read from the fitted curve at half-maximal effect; % is scaled to controls: 0 for no effect and ±100 for the full control effect; nearly all actives have a fitted effect of over 60% in size
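TGR 20 nM + NADPH 100 uM (dispensed conc.), cpd preinc 15 min RT; start with NADPH (500 uM addition) then DTNB (15 mM addition). Kinetic TNB absorbance, 405 nm filter. Four-parameter Hill fit across titration.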
CHX counter – affects cycloheximide protein synthesis inhibition readout, counter-screen | actives 12% (n = 300,000) | max response, % | cell reporter, cycloheximide protein synthesis inhibition counterscreen | AID 2314; in the data active = max response mostly above about 13%, no sharp cut-off; inactive = mostly below about 14%; also: read at 38.3 µM for the half of the compounds with a filed dose; 0% is about no effect
Shiga toxin inh – inhibitors of Shiga toxin in Vero cells. actives 9.2% (n = 290,000). Vero cells, Shiga toxin protein synthesis inhibition reporter. inhibition, % at 38.7 µM. AID 2315; in the data active = inhibition mostly above about 28%, no sharp cut-off; inactive = mostly below about 43%; also: 0% is about no effect
NS1 function inh – inhibitors of influenza NS1 protein function; AID 2326; Potency, µM (top dose mostly 46.1 µM), without a hit: at the highest dose activity, positive = more growth; actives 0.4% (n = 270,000); calls by dose curve; also: potency is read from the fitted curve at half-maximal effect; actives are rising curves; nearly all actives have a fitted effect of over 50% in size
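S. cerevisiae expressing influenza A NS1, grown in glucose, washed, then diluted 1:100 into pH 6.0 -URA galactose medium with 23 nl compound. Growth recovery read as OD600; NS1-free strain serves as control.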
Pf growth 48h – P. falciparum growth inhibition at 48 hours (one generation); actives 5.9% (n = 310,000); P. falciparum luciferase growth in erythrocytes, 48 h; AID 504832; Potency, µM (titrated, usually from 28.7 µM), inactives show top-dose activity change, negative = inhibition, actives largely listed as inhibitors; also: potency is read from the fitted curve at half-maximal effect; % is scaled to controls: 0 for no effect and ±100 for the full control effect
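Firefly luciferase activity from engineered P. falciparum reports growth; inhibitors lower the luminescent signal. Cultures contained 2% hematocrit erythrocytes at 0.1% final parasitemia.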
Pf growth 96h – P. falciparum growth inhibition at 96 hour, primary screen for plastid delayed-death inhibitors; P. falciparum luciferase reporter growth, 96 h; Potency, µM (top dose mostly 28.7 µM), without a hit: top-dose activity change, negative = inhibition, most hits filed as inhibitors; actives 6.9% (n = 320,000); AID 504834; also: potency is read from the fitted curve at half-maximal effect; % is scaled to controls: 0 for no effect and ±100 for the full control effect
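P. falciparum expressing integrated firefly luciferase grown in erythrocytes (2% hematocrit, 0.05% parasitemia final) with compounds for 96 hours at 37 C, 5% CO2. Growth inhibition read as loss of luminescence after adding luciferase detection reagent.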
Starred values were filed as active, the others as inactive; i = inactive; ? = inconclusive; nt = no result shown. Unless noted, calls follow the shape of the dose curve; as a rule, active = well fitted curve in the direction sought with a large enough effect; inconclusive = small, poorly fitted or top-dose-only effect, or another doubt; inactive = no such curve, though single readings can be large; an effect the other way counts as inactive or inconclusive.

SMILES	Sm TGR inh	CHX counter	Shiga toxin inh	NS1 function inh	Pf growth 48h	Pf growth 96h
CCOc1ccc(OCc2ccc(C(=O)Nc3cccnc3)cc2)cc1	-14%	nt	nt	nt	16%	11%
CC(=O)Nc1ccc(OC(=O)c2cccnc2)cc1	1%	-1	-12	-4%	?	1.2µM*
S=C(NCCNC(=S)Nc1ccccc1Cl)Nc1ccccc1Cl	0%	0	20	3%	9.3µM*	9.3µM*
Cc1cc(C(=O)Nc2nc(-c3ccccn3)cs2)ccc1[N+](=O)[O-]	-4%	28*	72	5%	9.3µM*	?
CCCCCC(=O)Nc1nc(C)c(-c2csc(Nc3ccc(Cl)cc3)n2)s1	6%	1	7	28%	15µM*	?
CCOc1ccc(-c2c(C(=O)N/N=C/c3cccs3)nnn2-c2nonc2N)cc1	-15%	0	25	6%	8%	-15%
Cc1nn(-c2ccccc2)c(Cl)c1C(=O)OCC(=O)NCCc1ccc(S(N)(=O)=O)cc1	4%	nt	nt	nt	?	?
O=C(COC(=O)/C=C/c1ccco1)NC1CCCCC1	13µM*	nt	nt	nt	-18%	-12%
CC(=O)Nc1ccc(N/C=C/C(=O)c2ccco2)cc1	-26%	59*	76*	-9%	232%	5%
COc1cc(S(=O)(=O)N(Cc2ccccn2)Cc2ccccc2Cl)ccc1-n1cnnn1	2%	-1	13	-3%	-57%	?
O=C(Nc1ccc2[nH]ccc2c1)c1ccccc1	6%	27*	32	2%	164%	472%
CCCn1c(N/N=C(C)\C=C\c2ccccc2)nc2c1c(=O)[nH]c(=O)n2C	-35%	-2	-17	nt	-15%	19%
Cc1ccc(/C=C/C2=NN(C)C(=O)CC2)cc1	0%	27*	63*	nt	355%	361%
c1ccc(CCc2nc(-c3ccccc3)no2)cc1	-17%	35*	129*	-12%	118%	97%
c1cc(CN2CCCCC2)cc(OCCCNc2nc3ccccc3s2)c1	nt	nt	nt	-23%	13µM*	4.8µM*
Cn1c(=O)cc(OCC(=O)NCCCN2CCN(c3ccccc3F)CC2)c2ccccc21	-9%	-5	-14	-3%	nt	?
COc1cccc(C(N)CC(=O)O)c1 (stereo not drawn)	-22%	-2	-4	6%	15%	8.3µM*
COc1ccccc1C(=O)NCC(=O)NNC(=O)C1COc2ccccc2O1 (stereo not drawn)	-3%	nt	nt	nt	-8%	10%
Brc1cnc2nc(SC/C=C/c3ccccc3)[nH]c2c1	-20%	1	13	-4%	?	-19%
N#Cc1c(NCCCO)nc(-c2ccco2)c2c1CCCC2	6.3µM*	-4	-7	10%	nt	?
CC(NC(=O)CCNC(=O)N1CCn2c1nc1ccccc12)c1ccccc1 (stereo not drawn)	1%	-2	25	-3%	4%	3%
Cc1cc(Cl)nc(-c2ccccc2)n1	0%	1	-17	0%	34%	i
C[C@@H]([C@H](O)c1ccccc1)N(C)C(=S)Nc1ccccc1	2%	-1	20	10%	11%	7%
CCOC(=O)C1(Cc2ccc(OC)cc2)CCN(C(=O)CCn2ccc(C)n2)CC1	1%	-2	11	-11%	-8%	?
Cc1ccc(C)c(NC(=O)CN2C(=O)CCc3ccccc32)c1	-7%	nt	nt	nt	nt	nt
SMILES	Sm TGR inh	CHX counter	Shiga toxin inh	NS1 function inh	Pf growth 48h	Pf growth 96h
COc1cc(OC)c2c(c1O)OC(c1ccccc1)CC2=O (stereo not drawn)	50µM*	-3	-9	2%	32%	9%
Cc1ccc(F)cc1NC(=O)C12CC3CC(C1)CC(n1cnc([N+](=O)[O-])n1)(C3)C2	-16%	-3	-9	18%	-5%	-29%
Cn1c(/C(C#N)=C/C2CC=CCC2)nc2ccccc21 (stereo not drawn)	1%	9	-7	-19%	?	nt
COc1ccc(OCC(O)CNC(=O)c2ccc(C)cc2)cc1 (stereo not drawn)	15%	-3	-6	-2%	33%	62%
COCCn1c(C)cc(C(=O)CSc2cc(C)c3ccccc3n2)c1C	-7%	11	14	20%	-24%	-4%
Cc1oc2cc3oc(=O)c(CCC(=O)NCCN4CCOCC4)c(C)c3cc2c1C	-11%	29*	31*	9%	-39%	10µM*
Cc1c(C(=O)N(Cc2ccc(N(C)C)cc2)CC2CCCO2)oc2ccc(Cl)cc12 (stereo not drawn)	0%	nt	nt	nt	nt	nt
CCOCc1ccccc1Nc1ncnc2onc(-c3ccc(Cl)cc3)c12	0%	nt	nt	nt	nt	nt
COc1ccccc1N1CCN(C(=O)c2ccccc2SCC(=O)N2CCCC2)CC1	-32%	nt	nt	nt	?	-10%
CN(C)c1ccc(/C=C/C(=O)c2cccc(Br)c2)cc1	1%	64*	127*	-5%	81%	?
Cc1cccc(CNC(=O)C2CCN(S(=O)(=O)c3cccc4nonc34)CC2)c1	4%	nt	nt	nt	nt	nt
Cc1cccc(CCNC(=O)Cc2ccc(NC3=NC4CS(=O)(=O)CC4S3)cc2)c1 (stereo not drawn)	3%	2	-4	2%	1%	?
COc1cc(/C=C(/C#N)c2nc(-c3cc4ccccc4oc3=O)cs2)ccc1O	-2%	nt	nt	nt	nt	nt
Cc1cc([N+](=O)[O-])ccc1NC(=O)CSc1nccn1C	0%	nt	nt	nt	nt	nt
O=C(c1ccccc1)c1c[nH]cc1-c1ccccc1	3%	-1	7	-1%	11%	2%
COc1ccc(N(CC(=O)NCc2ccc3c(c2)OCO3)C(=O)CCC(=O)Nc2ccccn2)cc1	3%	-1	21	7%	12%	54%

Screening data deposited in PubChem BioAssay by National Center for Advancing Translational Sciences (NCATS).
